Screening data as filed in PubChem.
Only a selection was taken, and hits are over-represented in it overall.
Dicer processing – blocks human Dicer maturation of pre-miR-21; AID 1347074; hit rate 6% among 47,000; cat-ELCCA pre-miR-21 Dicer processing, chemiluminescence; hits give high values; z-score at 25 µM; in the data active = z-score above about 3, passing the limit was not always enough;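 also: plate controls were vehicle for no effect and no enzyme for full effect; higher signal means more uncleaved substrate so more Dicer inhibition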
* = called active by the depositor.

SMILES	Dicer processing
CC1S/C(=N\C(=O)Nc2ccc(Cl)cc2)NC1=O (configuration not stated)	0.28
C=CCOc1ccc(/C(O)=C2/C(=O)C(=O)N(CCCN(C)C)C23C(=O)N(C)c2ccccc23)cc1C (configuration not stated)	2.5
CCOc1c(Nc2ccccc2O)c(=O)c1=O	4.1*
COc1ccc(OC)c(CNc2nc3ccccc3n2CCN2CCCCC2)c1	3.8*
C/C(=N\N=C1\NC(=O)C(CC(=O)O)S1)c1ccccc1Cl (configuration not stated)	0.88
COc1cc(Cl)ccc1N/N=C(\C#N)C(N)=O	5*
CC(O)c1ccccc1-c1ccccc1C(C)O (configuration not stated)	-0.55
O=S(=O)(c1ccc(Cl)cc1)N1CCCC1c1cccs1 (configuration not stated)	-0.86
CCCN1C(=O)C(O)(CC(=O)c2cc(OC)ccc2OC)c2cc(Br)ccc21 (configuration not stated)	-0.9
COc1ccc(S(=O)(=O)N2CCN(Cc3ccc4c(c3)OCO4)CC2)cc1	8
Cc1ccc(NNC(=O)CCc2ccccc2)cc1Cl	-0.78
COc1ccc(OC)c(C(=O)CC2(O)C(=O)N(C(C)C)c3ccccc32)c1 (configuration not stated)	0.57
CC(C)(C)c1ccc(C(=O)Nc2nc3ccsc3c(=O)s2)cc1	0.07
O=C(O)CSc1ccccc1C(=O)O	-0.26
CC(C)(C)c1ccccc1NC(=O)Nc1nc(-c2ccc(F)c(F)c2)cs1	3.7*
CSc1nc(NC(=O)NS(=O)(=O)c2ccccc2C(F)(F)F)nc(-c2ccncc2)n1	-0.49
CCOc1ccc(S(=O)(=O)N2CCCCC2)cc1-c1nc2c(C(C)(C)C)nn(C)c2c(=O)[nH]1	0.62
Cc1cc(C)nc(N2N=C(CSc3nnnn3-c3ccccc3)CC2=O)n1	-1.5
Cc1ccc(C(=O)Cn2c(C)[n+](C)c3ccccc32)cc1	-0.17
CCOC(=O)NC(=O)/C(C#N)=C/Nc1sc(C)c(C)c1C(=O)OCC	-3.8
Cc1cc(C)n(-c2ccc(Sc3ccccn3)nn2)n1	-0.2
Clc1ccc(/C=C2\CCCC3C2=NNC3c2ccc(Cl)cc2)cc1 (configuration not stated)	0.14
C/C(=N\OC(=O)Nc1c(-c2c(Cl)cccc2Cl)noc1C)C(C)(C)C	0.53
CCOc1cc(C)c(S(=O)(=O)n2ccnc2)cc1C	-0.84
COc1cc(C2C(C(=O)OCc3ccccc3)=C(C)N=C3SCCC(=O)N32)ccc1OC(C)=O (configuration not stated)	2
SMILES	Dicer processing
C/C(=N\NC(N)=S)c1ccc(CC(C)C)cc1	1
C=CCNc1nc(-c2ccccc2)cs1	-0.23
Cc1onc(-c2ccccc2)c1C(=O)NCCNC(=O)c1c(-c2ccccc2)noc1C	1.2
CC1(CO)CSC(Nc2ccc(Cl)c(Cl)c2)=N1 (configuration not stated)	0.07
S=c1[nH]nc(Cc2ccccc2)n1C1CCCCC1	0.77
CCOC(=O)CSc1ncnc2sc3c(c12)CCC(C)C3 (configuration not stated)	1.1
Cc1nc(C)c(C(=O)NNC(=O)c2ccc(C(F)(F)F)cc2)s1	-0.39
CC1=C(C)CC2C(=O)N(c3ccc(I)cc3)C(=O)C2C1 (configuration not stated)	-1.2
Cc1ccc(C2N3CC4(C)CN2CC(C)(C3)C4)cc1 (configuration not stated)	3*
Cc1cc(C)n2c(Br)c(CSc3nnnn3-c3ccccc3)nc2n1	4.2*
CSc1nc(C=Nc2cccc(Cl)c2)c(O)n1Cc1cccc(Cl)c1	1.6
CC(=O)/C(C=Nc1cc(C)on1)=C(\C)O	-1
CCc1ccc(C(=O)CC2(O)C(=O)Nc3ccc(C)cc32)cc1 (configuration not stated)	-0.53
O=C1CC(c2ccc(Cl)cc2)CC2=C1C(c1cccnc1)n1c(nc3ccccc31)N2 (configuration not stated)	-0.56
COc1ccc(CNCc2ccc(SC)cc2)cc1	3.9*
COc1ccccc1Oc1c(NS(=O)(=O)c2ccc(C(C)(C)C)cc2)nc(-c2ncccn2)nc1OCCO	18*
NN1CC(=O)N(c2cccc(C(F)(F)F)c2)CC1=O	1.2
COc1cc(N=Cc2cc(Cl)cc(Cl)c2OS(=O)(=O)c2ccc(C)cc2)c(OC)cc1Cl	0.34
COc1ccc(C2C(C(=O)OC3CCCC3)=C(C)NC3=C2C(=O)CCC3)cc1OC (configuration not stated)	-0.07
C=CC(C)(O)CC[C@]1(C)[C@H]2CC(=O)C=C(C)[C@]2(C)C[C@@H](O)[C@@H]1C (some centres not stated)	0.88
Cc1ccc2[nH]c(=S)n(Cc3ccc(C#N)cc3)c(=O)c2c1	-3.5
Cc1ccc2c(c1)-c1cc(C)nn1C(c1ccc(C(=O)O)cc1)N2 (configuration not stated)	2.5
Cc1ccc(-c2nc3sc(C)c(C)c3c(=O)o2)cc1	0.59
Cc1c(Cc2ccccc2Cl)c(NCCCn2ccnc2)n2c(nc3ccccc32)c1C#N	-0.6
Cc1cc(C)c2oc(-c3ccc(C)c(N)c3)nc2c1	3.2*
SMILES	Dicer processing
CCCCOC(=O)Nc1nc2ccc(C)cc2s1	2.3
COc1ccc(S(=O)(=O)Nc2cc(Cl)c3oc(=O)sc3c2)cc1OC	4.3*
O=C(O)c1ccc2nc(-c3ccccc3)sc2c1	3.8*
O=C(/C=C/C(=O)Oc1ccc(Cl)cc1Cl)Oc1ccc(Cl)cc1Cl	3.7*
Cc1ccc(S(=O)(=O)NNC(=S)Nc2ccccc2)cc1	0.06
CCOC(=O)C(C(=O)OCC)c1ccc(OCc2ccccc2)cc1	1.6
CCOC(=O)CSc1nc2cc(Cl)ccc2n1C(C)C	0.31
CCCOc1cccc(C2c3c(oc4ccccc4c3=O)C(=O)N2c2ccccn2)c1 (configuration not stated)	-5.9
Cc1onc(-c2c(Cl)cccc2Cl)c1C(=O)ONC(=O)C(C)(C)C	0.7
CC(C)NC(=O)NNC(=O)c1ccc[nH]1	-1.1
COC(=O)c1nn(-c2ccc(OC)cc2)c(=O)c2c(NC(C)=O)sc(C)c12	-1.6
CCC(=O)Nc1sc2c(c1C(=O)Nc1ccccc1Cl)CCC2	4.2*
COc1ccc(C(=O)/C=C/Sc2cc(Cl)ccc2Cl)cc1	-0.17
O=[N+]([O-])c1ccc(Oc2c(Cl)cc(S(=O)(=O)N3CCCCC3)cc2Cl)cc1	-0.66
O=C(c1ccccc1)n1nccc1C(c1ccccc1)c1ccccc1	0.72
O=C(NCc1ccc(S(=O)(=O)N2C=CC(C(F)(F)F)=NCC2)s1)c1ccccc1	-0.61
CCOC(=O)c1ccc(N/N=C/c2ccccc2O)cc1	-1.8
Cc1cc(Cc2ccc(N)c(C)c2)ccc1N	1.1
COC(=O)c1cscc1Sc1ccc(Cl)cc1	-1.1
CCCN1C(=O)C(O)(CC(=O)c2ccc(-n3cccc3)cc2)c2cc(Br)ccc21 (configuration not stated)	2.6
CCCOC(=O)C1C2C=CC3(CN(Cc4ccccc4)C(=O)C13)O2 (configuration not stated)	2.4
N#CC(C(=O)c1cccs1)=C1SCCS1	3.8*
CC1=C(C(=O)Nc2cccc(C)n2)C(c2cccc(Br)c2)C2=C(CC(C)(C)CC2=O)N1 (configuration not stated)	4.8*
CCn1c(-c2cccs2)n[nH]c1=S	1.6
Cc1ccc(-c2n[nH]c(=O)c3ccccc23)cc1S(N)(=O)=O	-0.34
O=S(=O)(Cc1nc(-c2ccc3c(c2)OCCO3)cs1)c1ccccn1	-1.1
